From PubChem BioAssay (Tox21)
Records with an inconclusive call do not appear. Where a call stands in place of a potency, no number is given. Activity calls are given as the source filed them. Calls follow the shape of the dose curve; as a rule, active = well fitted curve in the direction sought with a large enough effect in the repeat runs; inconclusive = weak or mixed curves; inactive = no such curve, though single readings can be large; an effect the other way counts as inactive or inconclusive.

assay: qHTS assay to identify small molecule antagonists of the estrogen related receptor (ERR) signaling pathway - cell viability counter screen (AID 1224818); conditions: ERR reporter cell line viability counter screen; series mostly up to 46.1 µM;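 also: viability measured after 17.5 h of compound exposure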
Summary of the method: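 ERR cells, 2,000/well; 6 h settle at 37 C/5% CO2; compound pin transfer (DMSO); 17.5 h at 37 C; CellTiter-Fluor, 30 min, fluorescence read.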
Potency is read from the fitted curve at half-maximal effect.

SMILES | Potency
COc1ccc(-c2ccc(N)[n+](CCCC(=O)O)n2)cc1 | inactive
NC1CCN(O)C1=O (centres undefined) | inactive
O=C(O)C1=CCCNC1 | inactive
COCCOc1cc2nc[nH]c(=O)c2cc1OCCOC | inactive
O=C1NC(=O)/C(=C/c2ccc3c(c2)OC(F)(F)O3)S1 | inactive
COc1ccc2c(c1)c(CC(=O)O)c(C)n2Cc1ccc(Cl)cc1 | inactive
O=Nc1c(-c2c(O)[nH]c3cc(Br)ccc23)[nH]c2ccccc12 | 16.2 µM (active)
CNCCC(Oc1ccccc1C)c1ccccc1 (centres undefined) | inactive
O=C(OCCN1CCOCC1)C1(c2ccccc2)CCCCC1 | inactive
N[C@H](C(=O)O)[C@H](O)C(=O)O | inactive
CCCn1c(=O)c2[nH]c(-c3ccc(S(=O)(=O)O)cc3)nc2n(CCC)c1=O | inactive
N#CC(=C(\N)Sc1ccccc1N)/C(C#N)=C(/N)Sc1ccccc1N | inactive
Cc1cc(Cn2cnc3c2C[C@@H](C(=O)O)N(C(=O)C(c2ccccc2)c2ccccc2)C3)ccc1N | inactive
NC1(C(=O)O)CC1 | inactive
NOCC(=O)O | inactive
O=c1[nH]c(=O)c2nc3ccccc3nc2[nH]1 | inactive
Brc1c(Br)c(Br)c2n[nH]nc2c1Br | inactive
O=c1onc2cnc3ccccc3n12 | inactive

assay: qHTS assay to identify small molecule antagonists of the estrogen related receptor (ERR) signaling pathway (AID 1224819; also: nearly all actives have a fitted effect of over 50% in size); conditions: ERR reporter cell line, luciferase inhibition; series mostly up to 46.1 µM
Summary of the method: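 qHTS in ERR cells, 2,000/well, 1536 format. Cpd (DMSO) added after 6 h settle, 18 h 37 C. One-Glo luminescence, 30 min RT.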

SMILES | Potency
Nc1ncnc2c1ncn2C1CCCO1 (centres undefined) | inactive
CC(C)Cc1ccc([C@H](C)C(=O)O)cc1 | inactive
CC(C)(C)c1onc(OCP(=O)(O)O)c1CC(N)C(=O)O (centres undefined) | inactive
CNCCNS(=O)(=O)c1cccc2cnccc12 | 21.1 µM (active)
CC[N+](CC)(CC)CC(=O)Nc1c(C)cccc1C | inactive
CCOC(=O)C12CC1/C(=N/O)c1ccccc1O2 (centres undefined) | inactive
O=[N+]([O-])c1cccc2cn[nH]c12 | inactive
NC(N)=[N+]1CCc2ccccc2C1 | inactive
NCCCCN=C(N)N | inactive
NC(N)=NC(N)=Nc1cccc(Cl)c1 | inactive
CS(=O)(=O)c1cccc(CNc2nc(Nc3ccc4c(c3)CCC(=O)N4)ncc2C(F)(F)F)c1 | inactive
CC(=O)NC[C@H]1CN(c2ccc(N3CCOCC3)c(F)c2)C(=O)O1 | inactive
CCNc1nc2c(ncn2[C@H]2C[C@H](O)[C@@H](CO)O2)c(=O)[nH]1 | inactive
O=C(O)CCC(=O)N1CCCC1C(=O)O (centres undefined) | inactive
O=C(O)c1cc(=O)cc(C(=O)O)[nH]1 | inactive
Nc1ncnc2c1ncn2[C@@H]1O[C@H](COP(=O)(O)OP(=O)(O)OP(=O)(O)OP(=O)(O)OC[C@@H]2O[C@H](n3cnc4c(N)ncnc43)[C@@H](O)C2O)C(O)[C@H]1O (some centres undefined) | inactive
COc1ccc(-c2cc3ncc(C)n3c(Nc3ncccc3C(N)=O)n2)cc1OC | 2.87 µM (active)
CC(C)(Sc1ccc(CCN(CCCCC2CCCCC2)C(=O)NC2CCCCC2)cc1)C(=O)O | inactive
N[C@@H](Cc1ccc(O)c(O)c1)C(=O)O | inactive

SMILES | Potency
Brc1ccc([C@H]2CN3CCSC3=N2)cc1 | inactive
COc1ccc(-c2ccc(N)[n+](CCCC(=O)O)n2)cc1 | inactive
NC1CCN(O)C1=O (centres undefined) | inactive
O=C(O)C1=CCCNC1 | inactive
COCCOc1cc2nc[nH]c(=O)c2cc1OCCOC | inactive
O=C1NC(=O)/C(=C/c2ccc3c(c2)OC(F)(F)O3)S1 | inactive
COc1ccc2c(c1)c(CC(=O)O)c(C)n2Cc1ccc(Cl)cc1 | inactive
O=Nc1c(-c2c(O)[nH]c3cc(Br)ccc23)[nH]c2ccccc12 | inactive
CNCCC(Oc1ccccc1C)c1ccccc1 (centres undefined) | inactive
O=C(OCCN1CCOCC1)C1(c2ccccc2)CCCCC1 | inactive
N[C@H](C(=O)O)[C@H](O)C(=O)O | inactive
CCCn1c(=O)c2[nH]c(-c3ccc(S(=O)(=O)O)cc3)nc2n(CCC)c1=O | inactive
N#CC(=C(\N)Sc1ccccc1N)/C(C#N)=C(/N)Sc1ccccc1N | 10.2 µM (active)
Cc1cc(Cn2cnc3c2C[C@@H](C(=O)O)N(C(=O)C(c2ccccc2)c2ccccc2)C3)ccc1N | inactive
NC1(C(=O)O)CC1 | inactive
NOCC(=O)O | inactive
O=c1[nH]c(=O)c2nc3ccccc3nc2[nH]1 | inactive
Brc1c(Br)c(Br)c2n[nH]nc2c1Br | 22 µM (active)
O=c1onc2cnc3ccccc3n12 | inactive

assay: qHTS assay to identify small molecule agonists of the estrogen related receptor (ERR) signaling pathway (AID 1224820); conditions: ERR reporter cell line, luciferase agonist mode; series mostly up to 46.1 µM
Summary of the method: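 After 6 h plating (2,000 cells/well) and 18 h compound treatment at 37 C, ERR cells were lysed with One-Glo and luminescence read after 30 min at room temperature.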

SMILES | Potency
Nc1ncnc2c1ncn2C1CCCO1 (centres undefined) | inactive
CC(C)Cc1ccc([C@H](C)C(=O)O)cc1 | inactive
CC(C)(C)c1onc(OCP(=O)(O)O)c1CC(N)C(=O)O (centres undefined) | inactive
CNCCNS(=O)(=O)c1cccc2cnccc12 | inactive
CC[N+](CC)(CC)CC(=O)Nc1c(C)cccc1C | inactive
CCOC(=O)C12CC1/C(=N/O)c1ccccc1O2 (centres undefined) | inactive
O=[N+]([O-])c1cccc2cn[nH]c12 | inactive
NC(N)=[N+]1CCc2ccccc2C1 | inactive
NCCCCN=C(N)N | inactive
NC(N)=NC(N)=Nc1cccc(Cl)c1 | inactive
CS(=O)(=O)c1cccc(CNc2nc(Nc3ccc4c(c3)CCC(=O)N4)ncc2C(F)(F)F)c1 | inactive
CC(=O)NC[C@H]1CN(c2ccc(N3CCOCC3)c(F)c2)C(=O)O1 | inactive
CCNc1nc2c(ncn2[C@H]2C[C@H](O)[C@@H](CO)O2)c(=O)[nH]1 | inactive
O=C(O)CCC(=O)N1CCCC1C(=O)O (centres undefined) | inactive
O=C(O)c1cc(=O)cc(C(=O)O)[nH]1 | inactive
Nc1ncnc2c1ncn2[C@@H]1O[C@H](COP(=O)(O)OP(=O)(O)OP(=O)(O)OP(=O)(O)OC[C@@H]2O[C@H](n3cnc4c(N)ncnc43)[C@@H](O)C2O)C(O)[C@H]1O (some centres undefined) | inactive
COc1ccc(-c2cc3ncc(C)n3c(Nc3ncccc3C(N)=O)n2)cc1OC | inactive
CC(C)(Sc1ccc(CCN(CCCCC2CCCCC2)C(=O)NC2CCCCC2)cc1)C(=O)O | inactive
N[C@@H](Cc1ccc(O)c(O)c1)C(=O)O | inactive

SMILES | Potency
Brc1ccc([C@H]2CN3CCSC3=N2)cc1 | inactive
COc1ccc(-c2ccc(N)[n+](CCCC(=O)O)n2)cc1 | inactive
NC1CCN(O)C1=O (centres undefined) | inactive
O=C(O)C1=CCCNC1 | inactive
COCCOc1cc2nc[nH]c(=O)c2cc1OCCOC | inactive
O=C1NC(=O)/C(=C/c2ccc3c(c2)OC(F)(F)O3)S1 | 3.16 µM (active)
COc1ccc2c(c1)c(CC(=O)O)c(C)n2Cc1ccc(Cl)cc1 | inactive
O=Nc1c(-c2c(O)[nH]c3cc(Br)ccc23)[nH]c2ccccc12 | 1.68 µM (active)
CNCCC(Oc1ccccc1C)c1ccccc1 (centres undefined) | inactive
O=C(OCCN1CCOCC1)C1(c2ccccc2)CCCCC1 | inactive
N[C@H](C(=O)O)[C@H](O)C(=O)O | inactive
CCCn1c(=O)c2[nH]c(-c3ccc(S(=O)(=O)O)cc3)nc2n(CCC)c1=O | inactive
N#CC(=C(\N)Sc1ccccc1N)/C(C#N)=C(/N)Sc1ccccc1N | inactive
Cc1cc(Cn2cnc3c2C[C@@H](C(=O)O)N(C(=O)C(c2ccccc2)c2ccccc2)C3)ccc1N | inactive
NC1(C(=O)O)CC1 | inactive
NOCC(=O)O | inactive
O=c1[nH]c(=O)c2nc3ccccc3nc2[nH]1 | inactive
Brc1c(Br)c(Br)c2n[nH]nc2c1Br | inactive
O=c1onc2cnc3ccccc3n12 | inactive
